PubChem BioAssay (NCI)
Compounds without any hit were thinned out: in the full panel of roughly 79,000, 15% have a hit. Calls of active or inactive are those of the source. Cut-off read from the data, not from the text of the source: active = growth inhibition above about 70%; inactive = the rest.

Key:
[1] = NCI Yeast Anticancer Drug Screen. Data for the wt1 strain (AID 149);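 note: 0% = growth of vehicle-treated wt1 cultures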; settings: S. cerevisiae wt1 strain (SPY 50644) growth inhibition, active compounds read high
How it was run: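 Yeast wt1 strain exposed to compounds; growth inhibition measured relative to vehicle-treated controls.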

[2] = NCI Yeast Anticancer Drug Screen. Data for the mgt1 strain (AID 153); settings: S. cerevisiae mgt1 mutant growth inhibition, active compounds read high
How it was run: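 Read-out: yeast growth inhibition vs vehicle control. Strain mgt1, drawn from a panel altered in DNA damage repair or cell cycle control.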

[3] = NCI Yeast Anticancer Drug Screen. Data for the rad50 strain (AID 155);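 note: 0% = growth of vehicle-only cultures of the same strain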; settings: S. cerevisiae rad50 strain growth inhibition, active compounds read high
How it was run: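 Yeast carrying a defined DNA repair defect were exposed to test compounds, and growth was compared with vehicle-treated controls to give percent inhibition.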

[4] = NCI Yeast Anticancer Drug Screen. Data for the mec2-1 strain (AID 157); settings: S. cerevisiae mec2-1 strain, active compounds read high
How it was run: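 Cells of the genetically defined mec2-1 yeast strain are incubated with test compound. Inhibition of growth is calculated against vehicle-treated controls.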

[5] = NCI Yeast Anticancer Drug Screen. Data for the rad14 strain (AID 159);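 note: 0% = growth of vehicle-treated control cultures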; settings: S. cerevisiae rad14 strain growth inhibition, active compounds read high
How it was run: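 Yeast cells carrying a defined DNA-repair defect were exposed to compounds, and growth inhibition was calculated relative to vehicle-treated control cultures.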

[6] = NCI Yeast Anticancer Drug Screen. Data for the sgs1 mgt1 strain (AID 161);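 note: 0% = growth of cultures given vehicle only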; settings: S. cerevisiae sgs1 mgt1 strain, active compounds read high
How it was run: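 Read-out: growth inhibition vs vehicle controls. Cells: mutant yeast strain deficient in DNA damage repair.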

[7] = NCI Yeast Anticancer Drug Screen. Data for the CLN2oe strain (AID 163);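 note: 0% = growth of vehicle-only control cultures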; settings: S. cerevisiae CLN2oe strain, active compounds read high
How it was run: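 Strain altered in cell-cycle control, incubated with compound; growth compared to solvent-treated controls.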

[8] = NCI Yeast Anticancer Drug Screen. Data for the cln2 rad14 strain (AID 165);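 note: 0% = growth equal to vehicle treated cultures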; settings: S. cerevisiae cln2 rad14 strain, active compounds read high
How it was run: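 The screen exposed genetically defined yeast (cln2 rad14) to test compounds and scored growth inhibition relative to vehicle-treated controls.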

[9] = NCI Yeast Anticancer Drug Screen. Data for the bub3 strain (AID 167); settings: S. cerevisiae bub3 mutant strain, active compounds read high
How it was run: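 Compounds were applied to a genetically altered yeast strain carrying a cell-cycle control defect. Growth inhibition was scored against vehicle-treated controls.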

[10] = NCI Yeast Anticancer Drug Screen. Data for the wt2 strain (AID 169);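 note: 0% = growth of vehicle-treated yeast cultures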; settings: S. cerevisiae wt2 strain growth inhibition, active compounds read high
How it was run: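 Steps: yeast strain treated with compound; growth recorded; inhibition calculated relative to cultures given vehicle alone.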

[11] = NCI Yeast Anticancer Drug Screen. Data for the mlh1 strain (AID 171);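 note: 0% = growth of vehicle-treated control cultures of the same strain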; settings: S. cerevisiae mlh1 strain growth inhibition, active compounds read high
How it was run: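 Yeast screen: mutant strain plus compound, growth scored against vehicle control wells.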

[12] = NCI Yeast Anticancer Drug Screen. Data for the sgs1 strain (AID 173);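 note: 0% = growth of vehicle-only control cultures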; settings: S. cerevisiae sgs1 mutant, active compounds read high
How it was run: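 Inhibition of yeast growth served as the measure. The mutant strain was treated with each compound, and growth was normalised to cultures receiving vehicle alone.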

[13] = NCI Yeast Anticancer Drug Screen. Data for the mlh1 rad18 strain (AID 175); settings: S. cerevisiae mlh1 rad18 strain growth inhibition, active compounds read high
How it was run: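 Compound-treated yeast growth, normalised to vehicle controls. Strain bears defined DNA repair mutations.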

[14] = NCI Yeast Anticancer Drug Screen. Data for the rad18 strain (AID 177); settings: S. cerevisiae rad18 mutant growth inhibition, active compounds read high
How it was run: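 Inhibition values reflect reduced yeast growth compared with vehicle-treated controls, using a strain engineered with a DNA damage repair defect.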

[15] = NCI Yeast Anticancer Drug Screen. Data for the rad52 strain (AID 147);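 note: 0% = growth of vehicle-treated control cultures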; settings: S. cerevisiae rad52 mutant growth inhibition, active compounds read high
How it was run: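 Genetically altered yeast (DNA damage repair defect) treated with compound; inhibition calculated relative to vehicle.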

[16] = at 5.0 µM (retest, dose inferred, filed as 0.5)
[17] = at 50.0 µM (retest, dose inferred, filed as 5.0)

Measured: growth inhibition

O=C1C=CC(=O)c2c(O)c(Nc3ccc(OC(F)(F)F)cc3)c(Cl)c(O)c21
active: [1]; at 100.0 µM 94% | [2]; at 100.0 µM 94% | [3]; at 100.0 µM 89% | [4]; at 33.0 µM 78% | [4]; [17] 79% | [4]; at 100.0 µM 94% | [5]; at 100.0 µM 92% | [6]; at 50.0 µM 73% | [7]; at 100.0 µM 83% | [9]; at 50.0 µM 82.2% | [9]; at 100.0 µM 91% | [10]; at 100.0 µM 93% | [11]; at 100.0 µM 87% | [12]; at 100.0 µM 96% | [13]; [17] 76% | [14]; at 100.0 µM 92%
inactive: [1]; at 1.2 µM 23% | [1]; at 3.7 µM 22% | [1]; at 11.0 µM 26% | [1]; at 33.0 µM 50% | [2]; at 1.2 µM 9% | [2]; at 3.7 µM 16% | [2]; at 11.0 µM 16% | [2]; at 33.0 µM 50% | [3]; at 1.2 µM -16% | [3]; at 3.7 µM -15% | [3]; [16] 4% | [3]; at 11.0 µM 4% | [3]; at 33.0 µM 67% | [3]; [17] 46% | [3]; at 50.0 µM 42% | [4]; at 1.2 µM -7% | [4]; at 3.7 µM -3% | [4]; [16] 9% | [4]; at 11.0 µM 8% | [4]; at 50.0 µM 46.8% | [5]; at 1.2 µM 2% | [5]; at 3.7 µM 4% | [5]; at 11.0 µM 6% | [5]; at 33.0 µM 32% | [6]; [16] 35% | [6]; [17] 49% | [7]; at 1.2 µM -8% | [7]; at 3.7 µM 0% | [7]; at 11.0 µM -5% | [7]; at 33.0 µM 12% | [8]; [16] 19% | [8]; [17] 32% | [8]; at 50.0 µM 37.9% | [9]; at 1.2 µM -17% | [9]; at 3.7 µM -8% | [9]; [16] 26% | [9]; at 11.0 µM 1% | [9]; at 33.0 µM 48% | [9]; [17] 65% | [10]; at 1.2 µM -5% | [10]; at 3.7 µM -6% | [10]; at 11.0 µM -6% | [10]; at 33.0 µM 21% | [11]; at 1.2 µM 0% | [11]; at 3.7 µM 6% | [11]; at 11.0 µM 13% | [11]; at 33.0 µM 37% | [12]; at 1.2 µM 34% | [12]; at 3.7 µM 32% | [12]; at 11.0 µM 58% | [12]; at 33.0 µM 62% | [13]; [16] 13% | [13]; at 50.0 µM 68.7% | [14]; at 1.2 µM -2% | [14]; at 3.7 µM -2% | [14]; at 11.0 µM 4% | [14]; at 33.0 µM 45%

COc1ccccc1N=NC(C(=O)c1ccccc1)C(=O)c1ccccc1
active: [15]; at 33.0 µM 97% | [15]; at 100.0 µM 97% | [2]; at 33.0 µM 96% | [2]; at 100.0 µM 98% | [3]; at 33.0 µM 96% | [3]; [17] 96% | [3]; at 50.0 µM 93.4% | [3]; at 100.0 µM 96% | [4]; at 33.0 µM 91% | [4]; [17] 96% | [4]; at 50.0 µM 94.5% | [4]; at 100.0 µM 97% | [5]; at 33.0 µM 98% | [5]; at 100.0 µM 97% | [6]; [17] 95% | [6]; at 50.0 µM 93.7% | [7]; at 33.0 µM 94% | [7]; at 100.0 µM 97% | [8]; [17] 95% | [8]; at 50.0 µM 88.8% | [9]; at 33.0 µM 95% | [9]; [17] 97% | [9]; at 50.0 µM 92.5% | [9]; at 100.0 µM 97% | [10]; at 33.0 µM 92% | [10]; at 100.0 µM 97% | [12]; at 33.0 µM 96% | [12]; at 100.0 µM 96% | [13]; [17] 97% | [13]; at 50.0 µM 92.5% | [14]; at 33.0 µM 96% | [14]; at 100.0 µM 98%
inactive: [15]; at 1.2 µM 3% | [15]; at 3.7 µM 22% | [15]; at 11.0 µM 16% | [2]; at 1.2 µM -29% | [2]; at 3.7 µM -24% | [2]; at 11.0 µM 4% | [3]; at 1.2 µM -50% | [3]; at 3.7 µM -50% | [3]; [16] 34% | [3]; at 11.0 µM -16% | [4]; at 1.2 µM -57% | [4]; at 3.7 µM -31% | [4]; [16] -3% | [4]; at 11.0 µM -25% | [5]; at 1.2 µM -33% | [5]; at 3.7 µM -29% | [5]; at 11.0 µM -14% | [6]; [16] 22% | [7]; at 1.2 µM 16% | [7]; at 3.7 µM -5% | [7]; at 11.0 µM -4% | [8]; [16] 10% | [9]; at 1.2 µM 4% | [9]; at 3.7 µM -17% | [9]; [16] 5% | [9]; at 11.0 µM 17% | [10]; at 1.2 µM -10% | [10]; at 3.7 µM 5% | [10]; at 11.0 µM -6% | [12]; at 1.2 µM -37% | [12]; at 3.7 µM -6% | [12]; at 11.0 µM -4% | [13]; [16] -7% | [14]; at 1.2 µM -5% | [14]; at 3.7 µM 10% | [14]; at 11.0 µM 9%
